From the supplement of paper PMC8253809

Tests used:
Assay in all cases: growth inhibition (% activity, log2 RLU normalised to DMSO / staurosporine); higher = more growth inhibition
Conditions in all cases: 33 µM
DIPGX29 = tested on: DIPGX29 (H3.3 K27M diffuse intrinsic pontine glioma line)
Method in brief: (§1)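 For each approved drug, the growth-inhibition value is the replicate median of per-plate normalised CellTiter-Glo data. Luminescence was log2-transformed and expressed as % activity between solvent and positive control wells. Drugs were applied in triplicate at a single final concentration of about 33 μM for 7 days at 37 °C, 5% CO2 to pHGG cell lines and H9-derived neural stem cells.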

DIPGX37 = tested on: DIPGX37 (H3.3 K27M diffuse intrinsic pontine glioma line)
Method in brief: as §1

DIPGX7 = tested on: DIPGX7 (H3.3 K27M diffuse intrinsic pontine glioma line)
Method in brief: as §1

DIPGX9 = tested on: DIPGX9 (diffuse intrinsic pontine glioma line)
Method in brief: as §1

HGGX39 = tested on: HGGX39 (paediatric high-grade glioma line)
Method in brief: as §1

HGGX6 = tested on: HGGX6 (H3.3 G34R paediatric high-grade glioma line)
Method in brief: as §1

HNSC = tested on: HNSC
Method in brief: as §1

SUDIPGIV = tested on: SUDIPGIV (diffuse intrinsic pontine glioma line)
Method in brief: as §1

SUDIPGVI = tested on: SUDIPGVI (diffuse intrinsic pontine glioma line)
Method in brief: as §1

SUDIPGXIII = tested on: SUDIPGXIII (diffuse intrinsic pontine glioma line)
Method in brief: as §1

SMILES | growth inhibition (DIPGX29) | growth inhibition (DIPGX37) | growth inhibition (DIPGX7) | growth inhibition (DIPGX9) | growth inhibition (HGGX39) | growth inhibition (HGGX6) | growth inhibition (HNSC) | growth inhibition (SUDIPGIV) | growth inhibition (SUDIPGVI) | growth inhibition (SUDIPGXIII)
CN(C(=O)CN(CCO)CC(=O)N(C)C(C)(C)Cc1ccccc1)C(C)(C)Cc1ccccc1 | 11.3% | 3.37% | 29% | 4.47% | 9.74% | 2.56% | 53.1% | 3.05% | 6.12% | 10.4%
CCN[C@H]1CN(CCCOC)S(=O)(=O)c2sc(S(N)(=O)=O)cc21 | 0.611% | 0.875% | 1.84% | 0.558% | 2.35% | 2.83% | -0.529% | -0.244% | 2.59% | -0.696%
CN1CCN(CCCN2c3ccccc3Sc3ccc(Cl)cc32)CC1 | 4.66% | 1.44% | 9.7% | -0.83% | 3.02% | 1.39% | 13.3% | -0.567% | -3.14% | -0.277%
CC(=O)OCC(=O)[C@@]12N=C(C)O[C@@H]1C[C@H]1[C@@H]3CCC4=CC(=O)C=C[C@]4(C)[C@H]3[C@@H](O)C[C@@]12C | 2.06% | 0.767% | 0.297% | 4.71% | 3.17% | 0.221% | 1.26% | -3.7% | -1.31% | -1.39%
CC(C(=O)O)c1ccc2c(c1)CC(=O)c1ccccc1S2 (stereo not given) | 1.3% | 4.16% | 2.06% | 1.25% | 2.45% | 2.99% | 1.66% | -1.48% | 4.71% | 0.56%
Nc1ccc(S(=O)(=O)Nc2nccs2)cc1 | -2.53% | -1.47% | -1.25% | -0.733% | -2.1% | -3.04% | 5.4% | -1.7% | -2.69% | 0.0367%
O=C1CN2Cc3c(ccc(Cl)c3Cl)N=C2N1 | -0.095% | -0.968% | -0.492% | 0.847% | 3.51% | 9.62% | -2.73% | -0.36% | 0.709% | -4.79%
O=c1oc2cc(O)ccc2s1 | 1.14% | 3.19% | 6.79% | 1.73% | 8.04% | 3.75% | 2.15% | 1.11% | 5.42% | 28.9%
Cn1c(=O)c2c(ncn2CC2OCCO2)n(C)c1=O | 0.735% | 3.27% | 0.989% | 0.338% | 4.64% | -0.428% | 12.2% | 2.59% | 1.02% | 0.38%
CCCCc1oc2ccc(NS(C)(=O)=O)cc2c1C(=O)c1ccc(OCCCN(CCCC)CCCC)cc1 | 58.9% | 57.4% | 57% | 57.4% | 56.2% | 60.2% | 55.5% | 57.7% | 59.4% | 24.1%
CC1=C(/C=C/C(C)=C/C=C/C(C)=C/C=C/C=C(C)/C=C/C=C(C)/C=C/C2=C(C)CCCC2(C)C)C(C)(C)CCC1 | -2.65% | -1.75% | -0.22% | -2.07% | -4.95% | -2.28% | -2.5% | -5% | -7.28% | -0.475%
CN(C)CCOc1ccc(/C(=C(/CCCl)c2ccccc2)c2ccccc2)cc1 | 2.43% | 1.15% | 6.73% | 0.45% | 5.94% | 5.5% | 2.79% | 2.82% | 0.578% | -0.556%
CCc1cc(C(N)=S)ccn1 | -2.89% | -1.22% | -0.907% | -2.73% | -1.46% | -1.03% | -5.37% | -0.99% | -3.57% | -0.39%
CN1C(C(=O)Nc2ccccn2)=C(O)c2sccc2S1(=O)=O | -1.4% | 1.63% | -0.195% | 1.24% | 0.358% | 0.485% | -0.824% | -4.89% | 0.891% | -0.625%
COc1ccccc1N1CCN(CCCNc2cc(=O)n(C)c(=O)n2C)CC1 | -0.448% | 2.3% | -0.071% | 0.0185% | 0.367% | 0.543% | 0.25% | -1.07% | -1.77% | 1.17%
Cc1cnc(C(=O)O)c[n+]1[O-] | 1.49% | 2.38% | 1.7% | 5.6% | 1.15% | 2.68% | 3.09% | 1.14% | 1.26% | 0.57%
CC(COc1ccccc1)N(CCCl)Cc1ccccc1 (stereo not given) | -2.73% | -0.547% | 0.876% | -1.7% | -4.31% | -3.53% | 41.4% | -2.44% | -7.02% | 1.89%
C[C@@H](O)[C@H]1C(=O)N2C(C(=O)O)=C(S[C@@H]3CN[C@H](CNS(N)(=O)=O)C3)[C@H](C)[C@H]12 | 0.9% | -1.74% | 3.79% | -0.371% | -0.0496% | -2.09% | 28.8% | -1.38% | -5.58% | -1.69%
CN1CCOC(c2ccccc2)c2ccccc2C1 (stereo not given) | -3.82% | -1.11% | -0.00387% | -2.6% | -1.87% | -4.34% | 19.3% | -1.45% | -8.5% | 2.52%
CC(C)C(=O)Nc1ccc([N+](=O)[O-])c(C(F)(F)F)c1 | 1.6% | 2.28% | 2.18% | 2.7% | 11.9% | 0.873% | 6.29% | 5.63% | 3.39% | 2.07%
C#CCC(Cc1cnc2nc(N)nc(N)c2n1)c1ccc(C(=O)N[C@@H](CCC(=O)O)C(=O)O)cc1 (stereo not given in full) | 10.7% | 6.3% | 25% | 9.98% | 22.8% | 24% | 56.1% | 16.5% | 17.6% | 13%

SMILES | growth inhibition (DIPGX29) | growth inhibition (DIPGX37) | growth inhibition (DIPGX7) | growth inhibition (DIPGX9) | growth inhibition (HGGX39) | growth inhibition (HGGX6) | growth inhibition (HNSC) | growth inhibition (SUDIPGIV) | growth inhibition (SUDIPGVI) | growth inhibition (SUDIPGXIII)
CC[C@H]1OC(=O)[C@H](C)[C@@H](O[C@H]2C[C@@](C)(OC)[C@@H](O)[C@H](C)O2)[C@H](C)[C@@H](O[C@@H]2O[C@H](C)C[C@H](N(C)C)[C@H]2O)[C@](C)(OC)C[C@@H](C)C(=O)[C@H](C)[C@@H](O)[C@]1(C)O | -1.86% | 0.02% | -2.66% | -0.349% | 1.64% | 0.562% | -3.32% | -2.12% | -0.602% | -13%
CNCCCC12CCC(c3ccccc31)c1ccccc12 | -1.06% | -0.189% | 1.34% | -1.84% | -0.798% | -0.808% | 27.6% | -1.99% | -4.58% | 0.908%
CN(c1nccc(=O)[nH]1)C1CCN(c2nc3ccccc3n2Cc2ccc(F)cc2)CC1 | 2.38% | 2.96% | 2.33% | 1.85% | 4.67% | 3.86% | 1.95% | 0.631% | 3.14% | -15%
O=C(Nc1ccc([N+](=O)[O-])cc1Cl)c1cc(Cl)ccc1O | 43.9% | -2.57% | 24.1% | 2.53% | 4.01% | 5.02% | 7.85% | 16.6% | 3.13% | 61.3%
CN1CCCC(n2nc(Cc3ccc(Cl)cc3)c3ccccc3c2=O)CC1 (stereo not given) | 3.68% | 2.48% | 4.68% | 2.54% | 7.54% | 3.65% | 0.14% | 1.76% | 0.965% | 2.09%
Nc1ccc(C(=O)NCC(=O)O)cc1 | -0.487% | -0.247% | -0.0371% | 0.0884% | 1.62% | 2.81% | -1.34% | 1.42% | 1.49% | 0.0926%
Nc1nc2c(ncn2COCCO)c(=O)[nH]1 | -1.73% | 1.12% | 1.01% | 0.254% | 1.26% | -2.13% | 5.44% | -0.972% | -0.331% | 0.201%
O=C(OCC(O)CO)c1ccccc1Nc1ccnc2cc(Cl)ccc12 (stereo not given) | 0.939% | 1.64% | -1.23% | 1.63% | 3.28% | 1.2% | 0.63% | -4.61% | 2.77% | 0.927%
COc1ccc2cc([C@H](C)C(=O)O)ccc2c1 | -0.22% | -1.1% | -0.43% | 0.193% | -0.312% | 0.298% | 0.9% | -2.72% | 0.358% | 0.579%
COc1ccc(-c2ccc3cc(C(=O)O)ccc3c2)cc1C12CC3CC(CC(C3)C1)C2 | 2.22% | 0.00524% | 1.73% | 2.82% | 2.84% | 2.51% | 1.43% | 3.15% | -4.99% | 1.39%
C[C@@H](NCCCc1cccc(C(F)(F)F)c1)c1cccc2ccccc12 | 8.61% | 3.26% | 6.24% | 5.87% | 5.43% | 18.9% | 49.7% | 4.23% | -0.119% | 0.33%
CCN(CC)CCNC(C(=O)OCCC(C)C)c1ccccc1 (stereo not given) | 2% | -0.0996% | 4.26% | 1.08% | 0.0597% | 0.247% | 74.6% | 1.14% | -6.42% | 2.01%
Cc1ccccc1C(=O)Nc1ccc(C(=O)N2CCCC(O)c3cc(Cl)ccc32)c(C)c1 (stereo not given) | 1.7% | 2.36% | 1.66% | 1.96% | 5.63% | 2.91% | 3.21% | 2.35% | 3.58% | 0.514%
CN1CCCCC1CCN1c2ccccc2Sc2ccc([S+](C)[O-])cc21 (stereo not given) | -1.62% | 1.07% | -1.12% | -0.108% | -0.329% | -0.926% | 1.22% | -1.02% | -0.796% | 1.03%
COC(=O)Nc1nc2cc(Sc3ccccc3)ccc2[nH]1 | 6.86% | 10.3% | 8.12% | 9.42% | 10.7% | 10.1% | 77% | 10.8% | 4.78% | 3.48%
Cc1ccc(C)c(OCCCC(C)(C)C(=O)O)c1 | -0.441% | -0.0995% | 0.0111% | 0.88% | 0.357% | -0.472% | -1.45% | -0.859% | 0.864% | 0.0955%
CC[C@@]1(O)C(=O)OCc2c1cc1n(c2=O)Cc2cc3c(CN(C)C)c(O)ccc3nc2-1 | 12.9% | 21.8% | 37.9% | 51.6% | 40.2% | 17.2% | 53.9% | 48.4% | 7.54% | 4.79%
CC(C(=O)O)c1ccc(-c2ccccc2)c(F)c1 (stereo not given) | 0.779% | 3.25% | 1.53% | 1.06% | 2.57% | 1.43% | 0.919% | -4.24% | 2.75% | -0.916%
CC1(C)S[C@@H]2[C@H](NC(=O)[C@H](NC(=O)N3CCN(S(C)(=O)=O)C3=O)c3ccccc3)C(=O)N2[C@H]1C(=O)O | -1.26% | 0.368% | -0.979% | -1.9% | -0.656% | -0.1% | -2.17% | 0.286% | -2.19% | 2.64%
NC(=O)c1ncn([C@@H]2O[C@H](CO)[C@@H](O)[C@H]2O)c1O | 0.0608% | 0.272% | -0.185% | -0.234% | 1.1% | 0.705% | 1.34% | -0.809% | -1.05% | -0.893%
Cc1ccc2c(Cl)cc(Cl)c(O)c2n1 | 8.88% | 2.78% | 3.99% | 8.04% | 4.68% | 3.09% | 46% | 5.39% | 5.64% | 3.89%
